# Assay results from PubChem BioAssay.
# Calls of active or inactive are those of the source.
# Key:
# [1] = optical density shifts of acrAB sulA E. coli – strain DRC41, OD650, 48 h, E. coli filamentation inducer project, primary screen (AID 1152); conditions: higher = more signal, called active from +8 up or from −8 down;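 also: E. coli MC1000 strain DRC41 lacking acrAB efflux pump and sulA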
# [2] = probe aLefty1 binding on compound microarray – biochemical, small-molecule microarray, 635/667 nm fluorescence, primary screen (AID 1153); conditions: higher = more signal;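 also: score merges spot fluorescence with signal-to-noise ratio from the scanned slide images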
# [3] = plasmodial surface anion channel blockers, osmotic lysis – cell-based, P. falciparum Indochina, OD700, 1 h, primary screen (AID 1154); conditions: P. falciparum Indochina infected RBC osmotic lysis, higher = more signal, called active from +8 up or from −8 down
# [4] = plasmodial surface anion channel blockers, osmotic lysis – cell-based, P. falciparum Indochina, OD700, 2 h, primary screen (AID 1155);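 also: lysis reports solute entry through the parasite surface anion channel PSAC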; conditions: P. falciparum Indochina infected erythrocytes, higher = more signal, called active from +8 up or from −8 down
# [5] = changes in parasitized red cell lysis, either direction – P. falciparum Indochina, OD700, 3 h, PSAC antagonist project, primary screen (AID 1156); conditions: P. falciparum-infected erythrocytes, osmotic lysis, higher = more signal, called active from +8 up or from −8 down
# [6] = plasmodial surface anion channel blockers, osmotic lysis – cell-based, P. falciparum Indochina, OD700, 18 h, primary screen (AID 1157); conditions: P. falciparum Indochina infected erythrocytes, osmotic lysis OD700, 18 h; higher = more signal, called active from +8 up or from −8 down
# [7] = S6 kinase pathway phospho-S6 level changes – cell-based, A549, cytoblot, luminescence, serum-stimulated, primary screen (AID 1158); conditions: 5 h, higher = more signal;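 also: serum-stimulated A549 lung adenocarcinoma cells; signal is phosphorylated S6 detected by cytoblot immunostaining with HRP secondary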
# [8] = biological target: NADPH oxidase 2 (Homo sapiens) (UniProt P04839); assay: compounds shifting NOX2 Amplex Red fluorescence – cell-based, HEK293-NOX2, PMA-stimulated, NOX inhibitor project, primary screen (AID 1159); conditions: 45 min, higher = more signal, called active from +8 up or from −8 down; also: test concentration not given here
# [9] = biological target: NADPH oxidase 4 (Homo sapiens) (UniProt Q9NPH5); assay: compounds shifting NOX4 Amplex Red fluorescence – cell-based, HEK293-NOX4, tetracycline-induced, NOX inhibitor project, primary screen (AID 1160); conditions: HEK293-NOX4, Amplex Red H2O2 fluorescence, 45 min; higher = more signal, called active from +8 up or from −8 down
# [10] = biological target: NADPH oxidase 5 (Homo sapiens) (UniProt Q96PH1); assay: compounds shifting NOX5 Amplex Red fluorescence – cell-based, HEK293-NOX5, NOX inhibitor project, primary screen (AID 1161); conditions: HEK293-NOX5, ionomycin, 45 min, higher = more signal
# [11] = compound effects on lung adenocarcinoma cell viability – A549, calcein-AM fluorescence, 48 h, basal, profiling panel (AID 1162); conditions: higher = more signal; also: test concentration not given here
# [12] = compound effects on differentiated 3T3-L1 adipocyte viability – cell-based, 3T3-L1 adipocytes, calcein-AM fluorescence, 48 h, basal, profiling panel (AID 1163); conditions: 3T3-L1 adipocytes viability, higher = more signal; also: test concentration not given here
# [13] = compound effects on hepatocellular carcinoma cell viability – HepG2, calcein-AM fluorescence, 48 h, basal, profiling panel (AID 1164); conditions: higher = more signal; also: test concentration not given here
# [14] = compound effects on multiple myeloma cell viability – MM1S, calcein-AM fluorescence, 48 h, basal, profiling panel (AID 1165); conditions: higher = more signal; also: test concentration not given here
# [15] = calcein-AM signal in unstimulated myeloma cells – cell-based, calcein-AM fluorescence, 48 h, PK04 Diversity Set, profiling panel (AID 1166); conditions: RPMI8226 myeloma viability, higher = more signal;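 also: cells grown under basal conditions without added stimulus; test concentration not given here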
# [16] = JC-1 mitochondrial signal, unstimulated HepG2 cells – cell-based, JC-1 fluorescence, 24 h, 100 nL compound, profiling panel (AID 1167); conditions: HepG2 mitochondrial potential, higher = more signal; also: test concentration not given here
# [17] = JC-1 mitochondrial signal, unstimulated adipocytes – cell-based, JC-1 fluorescence, 3T3-L1 adipocytes, 24 h, 100 nL compound, profiling panel (AID 1168); conditions: JC-1 mitochondrial fluorescence, higher = more signal, called active from +8 up or from −8 down; also: test concentration not given here
# [18] = JC-1 mitochondrial signal, unstimulated myeloma cells – cell-based, JC-1 fluorescence, RPMI8226, 24 h, 100 nL compound, profiling panel (AID 1169); conditions: JC-1 mitochondrial potential fluorescence, higher = more signal; also: test concentration not given here
# [19] = JC-1 mitochondrial signal, unstimulated MM1S myeloma – cell-based, JC-1 fluorescence, 24 h, 100 nL compound, profiling panel (AID 1170); conditions: MM1S mitochondrial potential, higher = more signal; also: test concentration not given here
# [20] = resazurin metabolic signal in A549 cells – cell-based, resazurin fluorescence, 24 h, PK04 Diversity Set, profiling panel (AID 1171); conditions: A549 viability, higher = more signal, called active from +8 up or from −8 down; also: test concentration not given here
# Chain of NADPH oxidase 4 (Homo sapiens) (Q9NPH5 whole entry, looked up): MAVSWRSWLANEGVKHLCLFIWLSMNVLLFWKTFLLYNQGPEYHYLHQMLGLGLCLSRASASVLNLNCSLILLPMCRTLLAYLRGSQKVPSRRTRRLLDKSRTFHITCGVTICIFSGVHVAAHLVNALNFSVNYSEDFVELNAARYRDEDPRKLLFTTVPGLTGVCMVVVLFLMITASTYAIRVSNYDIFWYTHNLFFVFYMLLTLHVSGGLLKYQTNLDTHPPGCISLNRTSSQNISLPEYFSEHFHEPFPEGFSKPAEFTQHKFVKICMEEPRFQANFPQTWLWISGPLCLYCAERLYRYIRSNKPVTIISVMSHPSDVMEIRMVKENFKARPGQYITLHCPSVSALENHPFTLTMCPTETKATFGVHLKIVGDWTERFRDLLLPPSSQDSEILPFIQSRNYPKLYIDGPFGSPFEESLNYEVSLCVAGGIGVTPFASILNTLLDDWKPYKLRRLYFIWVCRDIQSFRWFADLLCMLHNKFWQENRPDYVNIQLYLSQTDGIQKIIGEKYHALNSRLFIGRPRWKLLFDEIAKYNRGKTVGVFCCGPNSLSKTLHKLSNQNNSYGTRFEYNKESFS
# Chain of NADPH oxidase 2 (Homo sapiens) (P04839 whole entry, looked up): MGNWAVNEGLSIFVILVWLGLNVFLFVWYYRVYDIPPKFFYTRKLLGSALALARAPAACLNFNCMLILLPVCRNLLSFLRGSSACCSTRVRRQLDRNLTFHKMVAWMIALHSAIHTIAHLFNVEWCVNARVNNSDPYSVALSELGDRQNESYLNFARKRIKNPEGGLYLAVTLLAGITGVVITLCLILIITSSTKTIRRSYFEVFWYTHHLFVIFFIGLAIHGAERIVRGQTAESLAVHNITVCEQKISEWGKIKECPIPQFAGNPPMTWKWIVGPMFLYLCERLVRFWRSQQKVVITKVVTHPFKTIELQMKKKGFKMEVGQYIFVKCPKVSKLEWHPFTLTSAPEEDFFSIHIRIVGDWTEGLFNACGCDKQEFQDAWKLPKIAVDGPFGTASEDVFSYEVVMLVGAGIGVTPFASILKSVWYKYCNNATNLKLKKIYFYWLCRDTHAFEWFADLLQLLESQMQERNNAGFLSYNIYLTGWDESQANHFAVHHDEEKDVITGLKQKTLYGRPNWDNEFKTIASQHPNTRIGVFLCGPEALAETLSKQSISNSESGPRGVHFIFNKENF
# Chain of NADPH oxidase 5 (Homo sapiens) (Q96PH1 whole entry, looked up): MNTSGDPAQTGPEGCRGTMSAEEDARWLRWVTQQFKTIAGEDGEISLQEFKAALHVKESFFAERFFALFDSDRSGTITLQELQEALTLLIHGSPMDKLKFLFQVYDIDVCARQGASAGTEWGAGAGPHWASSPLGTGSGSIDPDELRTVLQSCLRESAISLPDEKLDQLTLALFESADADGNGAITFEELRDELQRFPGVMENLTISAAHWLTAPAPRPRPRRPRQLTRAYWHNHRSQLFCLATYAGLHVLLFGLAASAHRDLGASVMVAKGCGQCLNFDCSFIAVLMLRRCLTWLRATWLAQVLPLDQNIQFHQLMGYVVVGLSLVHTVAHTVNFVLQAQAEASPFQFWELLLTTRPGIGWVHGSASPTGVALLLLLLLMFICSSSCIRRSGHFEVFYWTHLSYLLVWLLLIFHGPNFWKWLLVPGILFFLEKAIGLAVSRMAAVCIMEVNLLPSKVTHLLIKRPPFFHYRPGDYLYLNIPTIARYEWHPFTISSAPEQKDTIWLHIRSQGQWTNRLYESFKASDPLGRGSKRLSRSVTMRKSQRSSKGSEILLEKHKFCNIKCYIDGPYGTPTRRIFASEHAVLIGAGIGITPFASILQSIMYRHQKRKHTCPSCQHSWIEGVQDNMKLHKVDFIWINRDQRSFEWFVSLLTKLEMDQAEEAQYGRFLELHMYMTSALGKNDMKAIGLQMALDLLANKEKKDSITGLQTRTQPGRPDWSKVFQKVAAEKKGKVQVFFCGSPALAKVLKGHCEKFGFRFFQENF
Compound,z-score [1],composite z-score [2],z-score [3],z-score [4],z-score [5],z-score [6],z-score [7],z-score [8],z-score [9],z-score [10],z-score [11],z-score [12],z-score [13],z-score [14],z-score [15],z-score [16],z-score [17],z-score [18],z-score [19],z-score [20]
COCCOC(=O)N1C(=O)[C@@]2(c3cc(C#Cc4ccc(OC)cc4)ccc31)[C@H](c1ccc(O)cc1)N1[C@H](c3ccccc3)[C@H](c3ccccc3)OC(=O)[C@H]1[C@@H]2C(=O)Nc1nc2ccccc2s1,-1.12 (inactive),0.269,1.41 (inactive),0.616 (inactive),-1.14 (inactive),1.01 (inactive),0.263,1.95 (inactive),0.183 (inactive),-0.164,-0.738,0.967,0.0165,-1.55,-1.6,-2.51,-0.0239 (inactive),-0.71,-1.34,-0.838 (inactive)
COc1ccc(C(=O)Nc2cccc(CN3C(=O)[C@]4(O[C@H](CCn5cc(CCO)nn5)[C@@H]([Si](C)(C)c5ccc(OC)cc5)[C@@H]4C)c4ccccc43)c2)cc1,-0.856 (inactive),-0.0061,6.78 (inactive),2.29 (inactive),0.155 (inactive),1.7 (inactive),-0.815,-1.91 (inactive),-0.0331 (inactive),2.87,-3.46,-0.42,-4.63,-2.47,-4.35,-2.18,1.51 (inactive),-0.46,-2.05,-6 (inactive)
COCCOC(=O)N1C(=O)[C@@]2(c3ccccc31)[C@H](c1ccc(OCCO)cc1)N1[C@H](c3ccccc3)[C@H](c3ccccc3)OC(=O)[C@H]1[C@@H]2C(=O)N1CCc2cc(OC)c(OC)cc2C1,0.341 (inactive),0.358,12.7 (active),3.86 (inactive),1.99 (inactive),2.18 (inactive),0.828,1.16 (inactive),1.52 (inactive),-0.259,0.114,1.09,1.37,0.175,-0.0296,0.39,3.06 (inactive),-0.749,-1.53,-0.247 (inactive)
COC(=O)[C@]1(CCC(=O)OC(C)(C)C)N=C(c2ccc(OCCCO)cc2)O[C@@H]1c1ccccc1,0.687 (inactive),0.765,27.7 (active),27.2 (active),0.0027 (inactive),5.02 (inactive),-0.406,-1.93 (inactive),0.178 (inactive),-1.16,-1.32,0.899,-1.08,-3.43,-3.1,-2.23,-0.205 (inactive),-0.734,0.903,-1.99 (inactive)
CCOC(=O)C[C@H]1[C@H](OC(=O)c2ccc(-c3ccccc3)cc2)[C@@H](NC(=O)c2ccccc2)c2cc(OCCCO)ccc2N1C(=O)Cc1ccc(OC)cc1,0.118 (inactive),-0.0601,1.93 (inactive),0.442 (inactive),-0.113 (inactive),0.41 (inactive),-0.0916,1.31 (inactive),-0.847 (inactive),2.5,0.437,0.0615,0.66,-0.536,-0.345,2.23,0.285 (inactive),0.157,0.617,-0.0451 (inactive)
[N-]=[N+]=Nc1ccccc1C[C@@]1(C(=O)N2CCCCC2)N=C(c2ccc(OCCCO)cc2)O[C@@H]1c1ccccc1N=[N+]=[N-],0.0693 (inactive),0.926,31.8 (active),29.5 (active),2.52 (inactive),3.95 (inactive),0.0562,0.0863 (inactive),-0.141 (inactive),-0.801,-0.911,0.0245,-1.7,-3.47,-4.35,-1.21,-0.923 (inactive),-1.3,-2.21,-0.797 (inactive)
CCOC(=O)[C@H]1C/C=C/C[C@H](C(=O)OCC)C(=O)O[C@H]2[C@@H](OC)O[C@H](CO)[C@@H](OC(=O)c3ccc(Br)cc3)[C@@H]2OC1=O,-0.365 (inactive),-0.0349,2.35 (inactive),1.54 (inactive),-0.128 (inactive),0.877 (inactive),0.0379,-1.81 (inactive),-0.145 (inactive),-1.24,0.645,-0.009,0.404,-3.12,-3.75,-0.971,-0.339 (inactive),-0.935,-1.3,-1.92 (inactive)
C=CCNC(=O)[C@@H]1[C@H]2C(=O)O[C@H](c3ccccc3)[C@H](c3ccccc3)N2[C@H](c2ccc(OCCO)cc2)[C@@]12C(=O)N(C(=O)OCCOC)c1ccc(C#CCNC(N)=O)cc12,1.43 (inactive),0.284,4.2 (inactive),0.921 (inactive),1.47 (inactive),0.514 (inactive),0.472,0.827 (inactive),-0.213 (inactive),0.0624,-0.0901,0.488,0.219,0.911,-1.6,-0.734,0.648 (inactive),-0.888,0.679,-0.271 (inactive)
